PubChem BioAssay (NCATS)
Results filed as inconclusive are left out. Calls of active or inactive are those of the source. Calls come from the whole dose curve; as a rule, active = well fitted inhibition curve with a large enough effect; inconclusive = small, poorly fitted or top-dose-only effect; inactive = flat fitted curve, though single readings scatter. Where a SMILES comes first, the peptide text is derived from it. The star is where a group is joined. AFC = O=c1cc(C(F)(F)F)c2ccc(N*)cc2o1

Key:
Assay in all cases: Cytotoxic Profiling of Annotated Libraries Using Quantitative High-Throughput Screening (AID 1296008); note: nearly all actives have a fitted effect of over 60% in size
Settings in all cases: Five cell lines viability, CellTiter-Glo ATP luminescence, 48-72 h; max response: stronger effect = lower value
HaCat = tested on: HaCat
In short: (§1)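 Compounds were pin-transferred onto cells and incubated 48 or 72 hr at 37 degree Celsius, 95% humidity. CellTiter-Glo was added, plates sat 10 min at room temperature, then ATP-coupled luminescence was imaged as the viability read-out.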

KB-3-1 = tested on: KB-3-1
In short: as §1

NIH3T3 = tested on: NIH3T3
In short: as §1

Measured: max response
% is set by controls: 0 for no effect and ±100 for the full control effect.

CC(C)C(=O)OC[C@H]1O[C@H](O[C@H]2O[C@H](CO)[C@@H](O)[C@H](O)[C@H]2O)[C@H](O)[C@@H](O)[C@@H]1O
inactive: HaCat 0.512% | KB-3-1 | NIH3T3 -1.4%

CC1=CC(=O)CC(C)(C)C1CCC(C)O[C@@H]1O[C@H](CO[C@@H]2OC[C@@H](O)[C@H](O)[C@H]2O)[C@@H](O)[C@H](O)[C@H]1O (stereo not given in full)
inactive: HaCat 4.17% | KB-3-1 1.12% | NIH3T3 3.34%

CC(=O)N[C@@H](Cc1c[nH]c2ccccc12)C(=O)N[C@@H](CCC(=O)O)C(=O)N[C@@H](Cc1cnc[nH]1)C(=O)N[C@@H](CC(=O)O)C(=O)Nc1ccc2c(C(F)(F)F)cc(=O)oc2c1 (Ac-WEHD-{AFC})
inactive: HaCat -11.3% | KB-3-1 | NIH3T3 0.286%

O=C1C=CC(O)(/C=C/C(=O)OC[C@H]2O[C@@H](Oc3ccc(O)cc3)[C@H](O)[C@@H](O)[C@@H]2O)C=C1
inactive: HaCat 4.51% | KB-3-1 -7.33% | NIH3T3 -0.599%

CC1OC(OCC2OC(OC3CCC4(C)C(CCC5(C)C4CC=C4C6CC(C)(C)CCC6(C(=O)OC6OC(CO)C(O)C(O)C6O)CCC45C)C3(C)CO)C(O)C(O)C2O)C(O)C(O)C1O (stereo not given)
inactive: HaCat 2.13% | KB-3-1 9.22% | NIH3T3 0.258%
